Assay results from PubChem BioAssay AID1159580 (chemical genetic matrix, 2015).
Screen size: about 5,500 compounds; about 2,000 (36%) were called active. Not shown: some 18% with an inconclusive outcome. No stated cut-off is given here; in the data, active means normalized growth mostly below about 0.91 (no sharp cut-off); inconclusive means no clear call, values can overlap the other calls; inactive means mostly above about 0.92. The list shows a part of the results.

Experiment: chemical genetic growth profiling, strain panel (AID 1159580);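 further: tested at 20 µM; growth read once vehicle control cultures reached saturation at 30 °C; 1 = growth at the plate median or of vehicle wells; lower values mean less growth of the strain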
Conditions: S. cerevisiae deletion strains, growth OD
[1] = locus YAL021C, strain ccr4, active compounds read low
[2] = locus YAL026C, strain drs2, active compounds read low
[3] = locus YAL030W, strain snc1, active compounds read low
[4] = locus YBL061C, strain skt5, active compounds read low
[5] = locus YBR009C, strain hhf1, active compounds read low
[6] = locus YBR023C, strain chs3, active compounds read low
[7] = locus YBR171W, strain sec66, active compounds read low
[8] = locus YBR231C, strain swc5, active compounds read low
[9] = locus YBR279W, strain paf1, active compounds read low
[10] = locus YCL011C, strain gbp2, active compounds read low
[11] = locus YCL016C, strain dcc1, active compounds read low
[12] = locus YCL061C, strain MRC1, active compounds read low
[13] = locus YCL069W, strain vba3, active compounds read low
[14] = locus YCR088W, strain abp1, active compounds read low
[15] = locus YDL005C, strain med2, active compounds read low
[16] = locus YDL040C, strain nat1, active compounds read low
[17] = locus YDR001C, strain nth1, active compounds read low
[18] = locus YDR069C, strain doa4, active compounds read low
[19] = locus YDR137W, strain rgp1, active compounds read low
[20] = locus YDR159W, strain sac3, active compounds read low
[21] = locus YDR297W, strain sur2, active compounds read low
[22] = locus YDR334W, strain swr1, active compounds read low
[23] = locus YDR335W, strain msn5, active compounds read low
[24] = locus YDR392W, strain spt3, active compounds read low
[25] = locus YEL003W, strain gim4, active compounds read low
[26] = locus YEL037C, strain rad23, active compounds read low
[27] = locus YEL061C, strain CIN8 (second series), active compounds read low
[28] = locus YER015W, strain faa2, active compounds read low
[29] = locus YER016W, strain bim1, active compounds read low
[30] = locus YER111C, strain swi4, active compounds read low
[31] = locus YER155C, strain BEM2 (second series), active compounds read low
[32] = locus YFR010W, strain ubp6, active compounds read low
[33] = locus YGL167C, strain pmr1, active compounds read low
[34] = locus YGL173C, strain kem1, active compounds read low
[35] = locus YGL227W, strain vid30, active compounds read low
[36] = locus YGL240W, strain doc1, active compounds read low
[37] = locus YGL253W, strain hxk2, active compounds read low
[38] = locus YHR013C, strain ard1, active compounds read low
[39] = locus YHR027C, strain rpn1, active compounds read low
[40] = locus YHR030C, strain SLT2, active compounds read low
[41] = locus YHR079C, strain IRE1, active compounds read low
[42] = locus YHR142W, strain chs7, active compounds read low
[43] = locus YJL092W, strain hpr5, active compounds read low
[44] = locus YJL095W, strain BCK1 (second series), active compounds read low
[45] = locus YJL095W, strain BCK1, active compounds read low
[46] = locus YJL115W, strain asf1, active compounds read low
[47] = locus YJL129C, strain trk1, active compounds read low
[48] = locus YJL154C, strain vps35, active compounds read low
[49] = locus YJL164C, strain tpk1, active compounds read low
[50] = locus YJL166W, strain qcr8, active compounds read low
[51] = locus YJL187C, strain SWE1, active compounds read low
[52] = locus YJR066W, strain TOR1, active compounds read low
[53] = locus YKL160W, strain elf1, active compounds read low
[54] = locus YKR026C, strain gcn3, active compounds read low
[55] = locus YKR091W, strain srl3, active compounds read low
[56] = locus YLL001W, strain dnm1, active compounds read low
[57] = locus YLL026W, active compounds read low
[58] = locus YLL041C, strain sdh2, active compounds read low
[59] = locus YLR027C, strain aat2, active compounds read low
[60] = locus YLR113W, strain HOG1, active compounds read low
[61] = locus YLR221C, strain rsa3, active compounds read low
[62] = locus YLR258W, strain gsy2, active compounds read low
[63] = locus YLR262C, strain YPT6 (second series), active compounds read low
[64] = locus YLR320W, strain mms22, active compounds read low
[65] = locus YLR342W, strain FKS1, active compounds read low
[66] = locus YLR357W, strain rsc2, active compounds read low
[67] = locus YLR370C, strain arc18, active compounds read low
[68] = locus YLR384C, strain iki3, active compounds read low
[69] = locus YML120C, strain ndi1, active compounds read low
[70] = locus YMR058W, strain fet3, active compounds read low
[71] = locus YMR125W, strain sto1, active compounds read low
[72] = locus YMR129W, active compounds read low
[73] = locus YMR205C, strain PFK2, active compounds read low
[74] = locus YMR231W, strain pep5, active compounds read low
[75] = locus YNL071W, strain lat1, active compounds read low
[76] = locus YNL183C, strain NPR1, active compounds read low
[77] = locus YNL209W, strain ssb2, active compounds read low
[78] = locus YNL248C, strain rpa49, active compounds read low
[79] = locus YNL322C, strain KRE1 (second series), active compounds read low
[80] = locus YNR049C, strain mso1, active compounds read low
[81] = locus YOR001W, strain rrp6, active compounds read low
[82] = locus YOR070C, strain gyp1, active compounds read low
[83] = locus YOR080W, strain dia2, active compounds read low
[84] = locus YOR083W, strain WHI5, active compounds read low
[85] = locus YOR106W, strain vam3, active compounds read low
[86] = locus YOR231W, strain MKK1, active compounds read low
[87] = locus YOR265W, strain rbl2, active compounds read low
[88] = locus YOR270C, strain vph1, active compounds read low
[89] = locus YOR290C, strain snf2, active compounds read low
[90] = locus YPL051W, strain arl3, active compounds read low
[91] = locus YPL078C, strain atp4, active compounds read low
[92] = locus YPL106C, strain sse1, active compounds read low
[93] = locus YPL240C, strain hsp82, active compounds read low
[94] = locus YPL256C, strain CLN2, active compounds read low

Measured: normalized growth

O=C(/C=C/c1ccc(O)c(O)c1)OC(Cc1ccc(O)c(O)c1)C(=O)O (configuration not stated)
inactive: [1] 1.07 | [2] 1.03 | [3] 1.01 | [4] 1.05 | [5] 1.01 | [6] 1.04 | [7] 1.01 | [8] 0.994 | [9] 1.02 | [10] 1.02 | [11] 1.05 | [12] 1.03 | [13] 1.02 | [14] 1.02 | [15] 1.01 | [16] 1.02 | [17] 1.02 | [18] 1.03 | [19] 1.09 | [20] 0.922 | locus YDR195W, strain ref2 1.07 | [21] 1.02 | [22] 1.04 | [23] 1.03 | [24] 0.885 | [25] 0.999 | [26] 1.02 | [27] 1.02 | [28] 1.01 | [29] 1.04 | [30] 1.01 | [31] 0.997 | [32] 0.997 | [33] 1.01 | [34] 0.995 | [35] 1.02 | [36] 1.04 | [37] 1.05 | [38] 0.999 | [39] 1 | [40] 0.982 | [41] 0.989 | [42] 1.04 | [43] 1.02 | [44] 1.03 | [45] 0.999 | [46] 1.02 | [47] 1.03 | [48] 1.02 | [49] 0.99 | [50] 1.03 | [51] 1.03 | [52] 0.912 | [53] 1.04 | [54] 1.03 | [55] 1.01 | [56] 1 | [57] 1.02 | [58] 1.02 | [59] 1.04 | [60] 0.979 | [61] 0.989 | [62] 1.01 | [63] 1.05 | [64] 1 | [65] 1.02 | [66] 1.04 | [67] 1.03 | [68] 1 | [69] 0.994 | [70] 0.932 | [71] 1.02 | [72] 1.02 | [73] 1.08 | [74] 1.01 | [75] 1.01 | [76] 0.905 | [77] 1 | [78] 1.03 | [79] 1.03 | [80] 1.02 | [81] 0.965 | [82] 1.01 | [83] 1.02 | [84] 0.988 | [85] 1.05 | [86] 1 | [87] 1.01 | [88] 1.07 | [89] 1.04 | [90] 1.04 | [91] 1.06 | [92] 1.06 | [93] 1.02 | [94] 1

O=C(/C=C/c1ccc(O)c(O)c1)OCCc1ccccc1
active: [2] 0.671 | [3] 0.889 | [4] 0.767 | [5] 0.781 | [6] 0.774 | [8] 0.587 | [9] 0.848 | [10] 0.751 | [11] 0.774 | [12] 0.851 | [13] 0.913 | [14] 0.841 | [18] 0.804 | [19] 0.589 | locus YDR195W, strain ref2 1.19 [resistant] | [21] 0.87 | [22] 0.641 | [23] 0.868 | [24] 0.116 | [25] 0.691 | [27] 0.693 | locus YER002W, strain NOP16, active compounds read low 0.896 | [28] 0.775 | [29] 0.868 | [30] 0.808 | [31] 0.463 | [34] 0.796 | [35] 0.287 | [37] 0.749 | locus YGR078C, strain PAC10, active compounds read low 0.881 | locus YGR229C, strain SMI1, active compounds read low 0.357 | [38] 0.683 | [39] 0.857 | [40] 0.837 | [41] 0.803 | [42] 0.592 | [43] 0.891 | [44] 0.644 | [45] 0.863 | [47] 0.522 | [49] 0.766 | [50] 0.807 | [51] 0.851 | [52] 0.742 | locus YJR075W, strain HOC1, active compounds read low 0.858 | [53] 0.724 | [54] 0.908 | [55] 0.928 | [56] 0.832 | [57] 0.896 | [58] 0.898 | [59] 0.774 | [61] 0.69 | [62] 0.844 | [63] 0.493 | [64] 0.453 | [65] 0.796 | [69] 0.686 | [70] 0.494 | [71] 0.615 | [72] 0.911 | [73] 0.66 | [74] 0.759 | [75] 0.478 | locus YNL175C, strain NOP13, active compounds read low 0.879 | [76] 0.803 | [77] 0.855 | [78] 0.769 | locus YNL322C, strain KRE1, active compounds read low 0.881 | [81] 0.8 | [82] 0.827 | locus YOR083W, strain WHI5 (second series), active compounds read low 0.751 | [84] 0.81 | [85] 0.573 | [86] 0.857 | [87] 0.881 | [88] 0.568 | [89] 0.748 | [90] 0.652 | [91] 0.855 | [93] 0.845
inactive: [1] 0.937 | locus YAL040C, strain CLN3, active compounds read low 1.08 | [7] 0.911 | [15] 0.964 | [16] 0.96 | [17] 0.933 | [20] 0.916 | locus YDR363W, strain ESC2, active compounds read low 0.98 | [26] 0.938 | [32] 0.906 | [33] 0.941 | [36] 0.927 | [46] 0.989 | [48] 0.962 | [60] 0.862 | [66] 0.88 | [67] 0.944 | [68] 0.972 | locus YNL197C, strain WHI3, active compounds read low 0.897 | locus YNL224C, strain SQS1, active compounds read low 0.937 | [79] 0.963 | [80] 0.944 | [83] 0.961 | [92] 0.882 | locus YPL241C, strain CIN2, active compounds read low 0.964 | [94] 0.854
